The structures appear in SMILES notation.

The nature of the first experiment: MRP1 drug-resistance reversers in H69AR cells – cell-based, doxorubicin co-treatment, pilot screen (AID 601). As to conditions: H69AR cells + 2 uM doxorubicin, CellTiter-Glo, 72 h; measured here: viability with 2 uM doxorubicin; at 10 µM; stronger effect = lower value.
As to `CC1Cc2nc(SCC(=O)Nc3ccc(F)cc3F)n(C)c(=O)c2S1` (stereo not given), the viability was determined as 100%.
Same read-out and setting: the figure for `COC(=O)CCn1nnc(-c2cccs2)n1` is 97.4%.
The same measure, in the same setting: the figure for `CCN(C#N)c1nc(NC(C)C)nc(NC(C)C)n1` is 88.8%; for `COc1ccccc1C(=O)Nc1ccc(S(=O)(=O)N2CCCC2)cc1` it is 78.4%.
As to `COC(=O)c1[nH]c2ccccc2c1NC(=O)CN1CCC(C(N)=O)(N2CCCCC2)CC1`, the viability was determined as 87.8%.
Still for that read-out and setting: the figure for `CC(O)c1c(OCc2ccccc2)ncnc1OCc1ccccc1` (stereo not given) is 79.3%; for `Cc1c(C(=O)OC(C)C)[nH]c2c1C(=O)CCC2` it is 93%.
Take `CC(C)CNC(=O)C1C2C=CC(C2)C1C(=O)O` (stereo not given): the viability turned out to be 102%.
As for `COc1cccc(Cn2c(Oc3ccccc3)nc3c2c(=O)n(C)c(=O)n3C)c1`, the viability came out at 80.5%.
The same measure, in the same setting: the figure for `CC(C)(C)NC(=O)Cn1nnc(-c2cccs2)n1` is 79.1%; for `COc1cc(CN2CCN(C(=O)CC(C)C)CC2)cc(OC)c1O` it is 96.8%; for `CCn1c(C)nc2cc(C(=O)OCCC(F)(F)F)ccc21` it is 93.7%.
The same measure, in the same setting: the figure for `CCn1c(CC(=O)Nc2cccc(OC)c2)nnc1SCC(=O)Nc1nccs1` is 97%.
The same measure, in the same setting: the figure for `CCOc1cc(NC(=O)c2ccco2)c(OCC)cc1NC(=O)CCC(=O)NCc1cccnc1` is 90.8%; for `CCN(CC)c1ccc(CNc2ccc(Br)cn2)cc1` it is 105%; for `CCOc1ccccc1C(=O)NCCC(=O)O` it is 95.1%.
With `Cc1ccc(-c2csc3nnc(SCC(=O)NCc4ccco4)n23)cc1`, the viability was determined as 83.6%.
Consider `C=CCSc1nnc(-c2ccccc2NC(C)=O)c(=O)[nH]1`, for which the viability turned out to be 83.4%.
The same measure, in the same setting: the figure for `CNC(=O)CSc1nnc(-c2cccc(S(=O)(=O)N3CCOCC3)c2)n1-c1ccc(F)cc1` is 98.5%; for `O=C(NCc1ccccc1)C1CCN(S(=O)(=O)N2CCCCCC2)CC1` it is 93.1%.
Consider `CC(C(=O)N1CCc2ccccc21)N1CCc2ccccc2C1` (stereo not given), for which the viability amounted to 102%.
As for `CCCNC(=O)c1ccccc1C(=O)NCCC`, the viability came out at 95.5%.
Take `CCCC(C)c1nnc(NC(=O)C2CCCO2)s1` (stereo not given): the viability amounted to 93%.
The same measure, in the same setting: the figure for `CCN(CC)S(=O)(=O)c1cccc2c(N(C)C)cccc12` is 89.2%; for `O=C1CC(C2CCCO2)C(=O)N1Cc1ccccc1` (stereo not given) it is 99.4%.
Still for that read-out and setting: the figure for `O=c1[nH]c(SCc2cc(=O)n3ccccc3n2)nc2c1CCC2` is 83.6%; for `COC(=O)c1cc2oc(C)cc2n1CC(=O)N(C)c1ccccc1` it is 88%.
In the case of `Cc1cc(NC(=O)Cn2cnc3c2c(=O)n(C)c(=O)n3C)n(-c2ccccc2)n1`, the viability was 99.3%.
The same measure, in the same setting: the figure for `CCc1nnc(NC(=O)c2cc3c(s2)CCCCC3)s1` is 78.7%; for `Cc1ccc(-c2ccc(=O)n(CCC(=O)NCc3ccccn3)n2)cc1` it is 86.2%; for `CCC(=O)N1CCc2cc(S(=O)(=O)CCC(=O)Nc3c(C)n(C)n(-c4ccccc4)c3=O)ccc21` it is 87.3%.
The same measure, in the same setting: the figure for `CC(=O)N1CCc2cc(S(=O)(=O)NCCC3=CCCCC3)ccc21` is 99%; for `COc1cccc(-n2nc(C(=O)Nc3ccc4c(c3)OCO4)c3ccccc3c2=O)c1` it is 86.3%; for `COCCCNS(=O)(=O)c1ccc2c(c1)CCN2C(C)=O` it is 105%.
For the molecule `Cc1ccc(S(=O)(=O)N2CCC(C(=O)NCCN3CCCCCC3)CC2)cc1`, the viability was 84.6%.
Turning to `CCN(CC)c1ccc(-c2nn3c(-c4cccnc4)nnc3s2)cc1`, the viability came to 15.4%.
On the same count and under the same terms, the figure for `Cc1cccc(-c2c3c(=O)n(C)c(=O)n(C)c3cn2-c2ccc(O)cc2)c1` is 93.1%.
With `CCOC(=O)c1[nH]c2ccc(OC)cc2c1NC(=O)CCN1CCC(C)CC1`, the viability amounted to 97.2%.
Still for that read-out and setting: the figure for `CCS(=O)(=O)N1CCCC(C(=O)NCc2ccccc2Cl)C1` (stereo not given) is 88.9%; for `Cc1ccc(N2CC(C)Cn3c2nc2c3c(=O)n(CC(=O)OCc3ccccc3)c(=O)n2C)cc1C` (stereo not given) it is 67.2%.

The experiment is the same for the next values; noted with them: H69AR cells, CellTiter-Glo, 72 h; compound alone cytotoxicity; at 10 µM.
For the molecule `CC1Cc2nc(SCC(=O)Nc3ccc(F)cc3F)n(C)c(=O)c2S1` (stereo not given), the viability stood at 91.7%.
In the case of `COC(=O)CCn1nnc(-c2cccs2)n1`, the viability amounted to 103%.
Regarding `CCN(C#N)c1nc(NC(C)C)nc(NC(C)C)n1`, the viability amounted to 93.6%.
Consider `COc1ccccc1C(=O)Nc1ccc(S(=O)(=O)N2CCCC2)cc1`, for which the viability was found to be 94.5%.
Take `COC(=O)c1[nH]c2ccccc2c1NC(=O)CN1CCC(C(N)=O)(N2CCCCC2)CC1`: the viability was found to be 93.2%.
Still for that read-out and setting: the figure for `CC(O)c1c(OCc2ccccc2)ncnc1OCc1ccccc1` (stereo not given) is 93.8%; for `Cc1c(C(=O)OC(C)C)[nH]c2c1C(=O)CCC2` it is 106%; for `CC(C)CNC(=O)C1C2C=CC(C2)C1C(=O)O` (stereo not given) it is 111%.
Regarding `COc1cccc(Cn2c(Oc3ccccc3)nc3c2c(=O)n(C)c(=O)n3C)c1`, the viability is 83.8%.
Same read-out and setting: the figure for `CC(C)(C)NC(=O)Cn1nnc(-c2cccs2)n1` is 92.2%; for `COc1cc(CN2CCN(C(=O)CC(C)C)CC2)cc(OC)c1O` it is 102%; for `CCn1c(C)nc2cc(C(=O)OCCC(F)(F)F)ccc21` it is 89.8%.
On to `CCn1c(CC(=O)Nc2cccc(OC)c2)nnc1SCC(=O)Nc1nccs1`, for which the viability worked out at 101%.
Still for that read-out and setting: the figure for `CCOc1cc(NC(=O)c2ccco2)c(OCC)cc1NC(=O)CCC(=O)NCc1cccnc1` is 86.1%; for `CCN(CC)c1ccc(CNc2ccc(Br)cn2)cc1` it is 90.7%; for `CCOc1ccccc1C(=O)NCCC(=O)O` it is 96.4%.
As to `Cc1ccc(-c2csc3nnc(SCC(=O)NCc4ccco4)n23)cc1`, the viability was found to be 84.2%.
The same measure, in the same setting: the figure for `C=CCSc1nnc(-c2ccccc2NC(C)=O)c(=O)[nH]1` is 93%; for `CNC(=O)CSc1nnc(-c2cccc(S(=O)(=O)N3CCOCC3)c2)n1-c1ccc(F)cc1` it is 93.2%.
On to `O=C(NCc1ccccc1)C1CCN(S(=O)(=O)N2CCCCCC2)CC1`, for which the viability was 96.7%.
Turning to `CC(C(=O)N1CCc2ccccc21)N1CCc2ccccc2C1` (stereo not given), the viability amounted to 91.6%.
Still for that read-out and setting: the figure for `CCCNC(=O)c1ccccc1C(=O)NCCC` is 90.5%; for `CCCC(C)c1nnc(NC(=O)C2CCCO2)s1` (stereo not given) it is 93.9%.
In the case of `CCN(CC)S(=O)(=O)c1cccc2c(N(C)C)cccc12`, the viability came to 93.3%.
On to `O=C1CC(C2CCCO2)C(=O)N1Cc1ccccc1` (stereo not given), for which the viability was 103%.
Take `O=c1[nH]c(SCc2cc(=O)n3ccccc3n2)nc2c1CCC2`: the viability is 85.2%.
With `COC(=O)c1cc2oc(C)cc2n1CC(=O)N(C)c1ccccc1`, the viability was 95.4%.
Regarding `Cc1cc(NC(=O)Cn2cnc3c2c(=O)n(C)c(=O)n3C)n(-c2ccccc2)n1`, the viability turned out to be 108%.
The same measure, in the same setting: the figure for `CCc1nnc(NC(=O)c2cc3c(s2)CCCCC3)s1` is 76.1%.
Take `Cc1ccc(-c2ccc(=O)n(CCC(=O)NCc3ccccn3)n2)cc1`: the viability was 84.3%.
On the same count and under the same terms, the figure for `CCC(=O)N1CCc2cc(S(=O)(=O)CCC(=O)Nc3c(C)n(C)n(-c4ccccc4)c3=O)ccc21` is 94%; for `CC(=O)N1CCc2cc(S(=O)(=O)NCCC3=CCCCC3)ccc21` it is 91.1%.
Still for that read-out and setting: the figure for `COc1cccc(-n2nc(C(=O)Nc3ccc4c(c3)OCO4)c3ccccc3c2=O)c1` is 92.2%; for `COCCCNS(=O)(=O)c1ccc2c(c1)CCN2C(C)=O` it is 87.1%; for `Cc1ccc(S(=O)(=O)N2CCC(C(=O)NCCN3CCCCCC3)CC2)cc1` it is 103%.
With `CCN(CC)c1ccc(-c2nn3c(-c4cccnc4)nnc3s2)cc1`, the viability turned out to be 10.9%.
As for `Cc1cccc(-c2c3c(=O)n(C)c(=O)n(C)c3cn2-c2ccc(O)cc2)c1`, the viability stood at 86.6%.
Same read-out and setting: the figure for `CCOC(=O)c1[nH]c2ccc(OC)cc2c1NC(=O)CCN1CCC(C)CC1` is 96.8%.
The same measure, in the same setting: the figure for `CCS(=O)(=O)N1CCCC(C(=O)NCc2ccccc2Cl)C1` (stereo not given) is 94.7%; for `Cc1ccc(N2CC(C)Cn3c2nc2c3c(=O)n(CC(=O)OCc3ccccc3)c(=O)n2C)cc1C` (stereo not given) it is 93.8%.

The values above are taken from PubChem BioAssay.
